From PubChem BioAssay (Tox21)
Inconclusive results are not listed. Values without a mark were called inactive. Activity calls are given as the source filed them. Calls come from the whole dose curve; as a rule, active = well fitted cell-killing curve with a large enough effect in the repeat runs; inconclusive = weak or mixed curves, or effect the other way; inactive = flat fitted curve, though single readings scatter.

experiment: cAMP Responsive Elements (CRE) small molecule antagonists, cell-based qHTS assay: qHTS cell viability counter screen (AID 2060913); conditions: CRE-bla HEK293T viability, CellTiter-Glo luminescence, 5 h; series mostly up to 92.4 µM; viability change, negative = cytotoxic: at the top concentration; note: nearly all actives have a fitted effect of over 40% in size
Source text: U.S. Tox21 Program National Center for Advancing Translational Sciences [NCATS] Division of Preclinical Innovation [DPI] U.S. Environmental Protection Agency [EPA] National Institutes of Environmental Health Sciences [NIEHS] National Toxicology Program [NTP] U.S. Food and Drug Administration [FDA] Tox21 Assay Overview: CREB (cyclic-AMP Responsive Element Binding Protein) is a cellular transcription factor. It binds to certain DNA sequences called cAMP Responsive Elements (CRE) and regulates the transcription of the genes. […] This cell line can be used to find agonists/antagonists of the cyclic AMP signaling pathway. The activation of the report gene under culture conditions can be detected by fluorescence intensity. This cell line has been used to screen the Tox21 10K compound library to identify agonists that induce oxidative stress. The cytotoxicity of the Tox21 compound library against the CRE-bla cell line was tested in parallel by measuring the cell viability using CellTiter-Glo assay (Promega, Madison, WI) in the same wells.
Tox21 Assay Protocol Summary: CRE-bla Hek 293T cells were suspended in assay medium (DMEM containing 10% dialyzed FBS, 0.1 mM NEAA, 1 mM sodium pyruvate and 25 mM HEPES) and dispensed at 2,000 cells/4 uL /well into 1536-well black wall/clear bottom plates using a Multidrop Combi (ThermoFisher Scientific, Waltham, MA) dispenser. After the assay plates were incubated at 37 C/5% CO2 for 18 hrs, 23 nL of compounds dissolved in DMSO, positive controls or DMSO only was transferred to the assay plate by a pintool workstation (Kalypsys, San Diego, CA), followed by addition of 1 uL of 1.25uM NKH477 (0.25 uM as final concentration) in assay medium using a Flying Reagent Dispenser (Aurora Discovery, San Diego, CA). The plates were incubated at 37 C and 5% CO2 for 3 hrs. Then 1 uL of LiveBLAzer B/G FRET substrate (Invitrogen, Carlsbad, CA) was added to each well using Bioraptr Flying Reagent Dispenser (FRD, Aurora Discovery, San Diego, CA). The plates were incubated at room temperature for 2 h, then fluorescence intensities were measured using an Envision plate reader (PerkinElmer, Shelton, CT) at Excitation 405nm, Emission 460nm and 530nm. The % activity was determined from the ratio of 460nm/530nm. For cell viability readout that measures cytotoxicity, 4 uL /well of CellTiter-Glo reagent was added into the assay plates using Bioraptr FRD. After 30 min incubation at room temperature, the luminescence intensity in the assay plates was measured using a ViewLux (PerkinElmer, Shelton, CT) plate reader.
% is set by controls: 0 for no effect and ±100 for the full control effect; potency is the fitted concentration of half-maximal effect.

SMILES | Potency | viability change, negative = cytotoxic
CC(COc1ccccc1)N(CCCl)Cc1ccccc1 (stereo not given) | inactive | –
Cc1cccc2c1ccc1ccccc12 | – | -10.7%
Cc1cccc(C)c1O | inactive | –
OCCCc1cccnc1 | – | 1.62%
CCc1nccnc1CC | – | 0.102% [at 18.9 µM]
CC(=O)C1=C(C)[C@@H]2C[C@@]3(C1)[C@H](C)CC[C@H]3C2(C)C | inactive | –
Cc1cc(C(C)(C)C)c(O)c(C)c1Cn1c(=O)n(Cc2c(C)cc(C(C)(C)C)c(O)c2C)c(=O)n(Cc2c(C)cc(C(C)(C)C)c(O)c2C)c1=O | – | -13.9%
C[C@H]1C[C@H]2[C@@H]3CCC4=CC(=O)C=C[C@]4(C)[C@@]3(F)[C@@H](O)C[C@]2(C)[C@@]1(O)C(=O)CO | inactive | –
CCCCOC(O)CC (stereo not given) | – | 5.28%
CCCCCOc1ccc(C2SC(=O)NC2=O)cc1OCC (stereo not given) | – | -0.301% [at 42.5 µM]
CC(C)(O)Cc1ccccc1 | – | -0.388%
COc1cc(N)ccc1C | – | -4.79%
c1ccc2c(c1)Oc1ccccc1S2 | inactive | –
OC1CCC(C2CCCCC2)CC1 (stereo not given) | – | 9.61%
O=C1CCC(=O)N1Cl | – | -5.05%
c1ccc(CCCc2ccccn2)cc1 | – | 0.169%
CC/C(=C\C(=N/O)C(N)=O)C(C)[N+](=O)[O-] (stereo not given) | – | -9.69%
CC(=O)c1ccc(Cl)c(Cl)c1Cl | – | 0.793%
CCOC(=O)OC(C)OC(=O)[C@@H]1N2C(=O)[C@@H](NC(=O)[C@H](N)c3ccccc3)[C@H]2SC1(C)C (stereo not given in full) | – | -2.45% [at 42.5 µM]
Cc1cc(CCCOc2c(C)cc(-c3noc(C(F)(F)F)n3)cc2C)on1 | – | -13% [at 42.5 µM]

SMILES | Potency | viability change, negative = cytotoxic
CCCCCCCC/C=C\CCCCCCCCOCCO | 79.4 µM (active) | –
CCOC(=N)CC(=O)OCC | – | -3.07%
O=C(O)Cc1sc(-c2ccccc2)nc1-c1ccc(Cl)cc1 | – | 5.92% [at 42.5 µM]
CCOC(=O)CCc1ccccc1 | – | 0.0873%
Nc1ccc2cc(S(=O)(=O)O)cc(O)c2c1 | – | 4.2%
Cc1cc(O)c2c(c1)C(=O)c1cccc(O)c1C2=O | – | -24.6% [at 42.5 µM]
Cc1oc(=O)oc1COC(=O)[C@@H]1N2C(=O)[C@@H](NC(=O)[C@H](N)c3ccccc3)[C@H]2SC1(C)C | – | -0.337% [at 42.5 µM]
Clc1cccc(-c2cc(Cl)cc(Cl)c2)c1 | – | 0.118%
C=C[C@@H](C)CCC=C(C)C | – | 1.58%
C[Si]1(C)N[Si](C)(C)N[Si](C)(C)N1 | – | -0.142%
OC(CCN1CCCCC1)(c1ccccc1)C1CC2C=CC1C2 (stereo not given) | – | -2% [at 42.5 µM]
C=CC1CO1 (stereo not given) | – | -4.42%
CC12CC3CC(C)(C1)CC(N)(C3)C2 | – | 5.73% [at 42.5 µM]
CCc1ccc(C(c2ccc(CC)cc2)C(Cl)Cl)cc1 | inactive | –
O=C1CCCCCCCCCCOCCCCO1 | – | -3.5%
C=C(C)C(=O)OCCOCC | – | -0.872%
C#Cc1ccc(-c2ccccc2F)cc1 | – | 4.81% [at 42.5 µM]
COc1ccnc(CS(=O)c2nc3cc(OC(F)F)ccc3[nH]2)c1OC (stereo not given) | – | 0.359%
CC[N+](C)(CC)CC | – | 9.58%
CC/C=C\CCOC(=O)CC | – | 9.62%
